Laboratory results reported in PubChem BioAssay AID504466 (National Center for Advancing Translational Sciences (NCATS), 2011).
In all, about 330,000 compounds went through this assay and about 4,200 (1.3%) were called active. Entries that show only a call come without a potency. Inconclusive results (about 6%) are left out. The call rests on the fitted dose curve; in most records, active means well fitted activation curve with a large enough effect; inconclusive means small, poorly fitted or top-dose-only effect; inactive means no such curve, though single readings can be large or run the other way. This excerpt belongs to a sample that is enriched for actives.

Test: qHTS screen for small molecules that induce genotoxicity in human embryonic kidney (HEK293T) cells expressing luciferase-tagged ELG1; further: nearly all actives have a fitted effect of over 60% in size
Conditions: HEK293T ELG1-luciferase reporter, luminescence, 16 h; series mostly up to 46 µM
Outline: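 HEK293T cells expressing luciferase-tagged ELG1 were treated with compound or DMSO for 16 hr at 37°C. Luciferase activity was then read after 30 min with ONE-Glo at room temperature; rising signal flags genetic stress.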
Potency means the concentration at half of the fitted maximal effect.

Structure (SMILES) | Potency
COc1ccc(-c2nc3cc(C)ccn3c2NC2CCCCC2)cc1SC1CCCCC1 | inactive
O=S(=O)(Nc1ncnc2sccc12)c1cccc(F)c1 | inactive
Clc1ccc2nc(CSc3ccccc3)cn2c1 | 0.82 µM (active)
CCOC(=O)COc1cc(O)c2c(=O)cc(-c3ccccc3)oc2c1 | inactive
Cc1ccc(S(=O)(=O)NCCC(=O)Nc2cccc(S(N)(=O)=O)c2)cc1C | inactive
O=C(C[C@H]1C[C@H](C(=O)N2CCOCC2)[C@@]2(CCC3CCCC3)c3[nH]c4ccc(Cl)cc4c3CCN2C1=O)NCc1ccco1 | inactive
Cc1ccccc1Nc1nc(N)nc(CN2CCN(c3ccccn3)CC2)n1 | inactive
O=C1NC(Cc2ccc(O)cc2)c2nc3ccc(Cl)cc3c(=O)n2-c2ccccc21 (stereo unspecified) | inactive
CCOC(=O)C1=CN(Cc2ccc(Br)cc2)S(=O)(=O)N(C)C1C (stereo unspecified) | inactive
CCN(CC)c1ccc(/C=N/NC(=O)c2cnccn2)c(O)c1 | 18.3 µM (active)
Cc1ccc2cc3cc(C(=O)N4CCCCCC4)oc3nc2c1 | 0.731 µM (active)
O=C(CCN1C(=O)c2ccncc2C1=O)Nc1ccc2c(c1)OCCO2 | inactive
O=C(CSc1nc2ccccc2c(=O)n1Cc1ccc(F)cc1)NCC1CCCO1 (stereo unspecified) | inactive
COc1ccc(Br)cc1CN(C)C(=O)C1CC(=O)N(C2CCCC2)C1 (stereo unspecified) | inactive
COc1ccc2c(Cl)c(C(=O)NCc3ccco3)sc2c1 | 10 µM (active)
c1ccc2c(CCN3CCNC[C@H]3Cc3cccc4ccccc34)cccc2c1 | inactive
O=C1CC2(CCCC2)C(=O)N1CN1CCN(S(=O)(=O)c2ccc(F)cc2F)CC1 | inactive
COc1cc(NC(=O)CN(C)S(=O)(=O)c2ccc3nc(C)sc3c2)cc(OC)c1 | inactive
COc1ccc2nc3n(c(=O)c2c1)-c1ccc(Cl)cc1C(=O)NC3Cc1ccccc1 (stereo unspecified) | inactive
C[C@H](CO)N1C[C@H](C)[C@H](CN(C)CC2CC2)Oc2ccc(NC(=O)CCN3CCOCC3)cc2C1=O | inactive
O=C(CN1C(=O)NC2(CCCCCC2)C1=O)Nc1ccc([N+](=O)[O-])cc1 | inactive

Structure (SMILES) | Potency
Cc1noc(C)c1C(=O)Nc1ccccn1 | inactive
CCC(C)c1ccc(NC(=O)COC(=O)C2CCCC2)cc1 (stereo unspecified) | inactive
CC(Sc1nncn1C)C(=O)NCCC1=CCCCC1 (stereo unspecified) | inactive
O=C(COc1ccccc1Cl)N1CCCCCCC1 | inactive
Clc1ccc(Nc2nc(-c3cccs3)cs2)nc1 | 1.16 µM (active)
O=C(Nc1cccc(S(=O)(=O)N2CCOCC2)c1)C12CC3CC(CC(C3)C1)C2 | inactive
COc1ccc(C(=O)OCC(=O)Nc2cccc(C(C)=O)c2)cc1OC | inactive
CCCCNS(=O)(=O)CCNCc1ccccc1OC | inactive
CC(=O)Oc1ccc(NC(=O)CCC2CCCCC2)c(C(=O)O)c1 | inactive
COc1ccc(-n2cnc3cc(NCc4ccco4)ccc32)cc1 | 20.6 µM (active)
CC1O[C@@H](OC2C(O)C(C)O[C@H](OC(=O)[C@]34CCC(C)(C)C[C@H]3C3=CCC5[C@@]6(C)CC(O)C(O[C@@H]7OC(CO)C(O)[C@@H](O)[C@@H]7O)[C@@](C)(C(=O)O)C6CC[C@@]5(C)[C@]3(CO)CC4)C2O[C@H]2OC(C)[C@@H](O[C@@H]3OCC(O[C@@H]4OC(CO)C(O)[C@H](O)C4O)[C@@H](O)[C@@H]3O)[C@H](O)C2O)C(O)C(O)C1O (stereo partly specified) | inactive
CCC1C/C(=C/c2cccs2)C(=O)/C(=C/c2cccs2)C1 (stereo unspecified) | inactive
O=C(Nc1ccccc1)c1ccc(NC(=O)c2cccs2)cc1 | inactive
O=C(COc1ccccc1F)Nc1nc(-c2ccccn2)cs1 | inactive
CN(CC(=O)Nc1ccc(OC(F)F)cc1)S(=O)(=O)/C=C/c1ccccc1 | inactive
CC(Sc1ncnc2c1cnn2-c1ccccc1)C(=O)Nc1ccc(N2CCOCC2)cc1 (stereo unspecified) | inactive
CCOC(=O)c1ccc(NC(=O)CNC(=O)c2ccco2)cc1 | inactive
Cc1ccc(-c2nc3ccccc3[nH]2)cc1N | 1.64 µM (active)
CC(OC(=O)c1ccc([N+](=O)[O-])cc1)C(=O)NCC1CCCCC1 (stereo unspecified) | inactive
COc1ccccc1CNS(=O)(=O)c1ccc(C)cc1 | inactive
CC(C)C(=O)Nc1ccc2c(c1)oc1ccccc12 | 4.11 µM (active)

Structure (SMILES) | Potency
CN(CC(=O)NCCc1ccc(S(N)(=O)=O)cc1)CC(=O)Nc1ccc(Cl)cc1 | inactive
O=C(Nc1ccccc1N1CCN(c2ccccc2)CC1)c1cccc(F)c1 | inactive
CC1(C)CC[C@@]2(C(=O)O)C(C1)C1=CCC3[C@@]4(C)CC[C@H](O)C(C)(C)C4CC[C@@]3(C)[C@]1(C)C[C@H]2O (stereo partly specified) | inactive
COc1ccc(-c2n[nH]c(C)c2-c2ccccc2OC)c(O)c1 | inactive
O=C(NC1CCCCC1)c1ccc(-c2ccc(Cl)cc2)o1 | inactive
O=C(CCNC(=O)c1ccccc1Cl)NN=Cc1ccco1 | inactive
COC(=O)CCC(=O)N1CCCC(CO)(Cc2ccccc2)C1 (stereo unspecified) | 20.6 µM (active)
CCCc1cc(C(=O)N2CCCC(CO)(CCCc3ccccc3)C2)n(C)n1 (stereo unspecified) | inactive
C=CCNC(=O)c1ccccc1SCc1c(C)noc1C | inactive
Cc1nn(C(=O)c2ccoc2C)c(N)c1-c1ccccc1 | 13 µM (active)
COc1ccc(/C=N\NC(=O)c2sc(N)nc2C)cc1OC | inactive
Cc1noc(C)c1COc1ccc(C(=O)NCCOc2ccccc2)cc1 | inactive
CCOc1ccc(Br)cc1S(=O)(=O)Nc1ccc(S(=O)(=O)Nc2cc(C)on2)cc1 | inactive
Cc1ccc(N2CCN(/N=C/c3cccs3)CC2)cc1 | inactive
Cc1ccc(NC(=O)c2cnc(SCC(=O)NCC3CCCO3)n(C)c2=O)cc1 (stereo unspecified) | 20.6 µM (active)
Cc1cc(=O)oc2cc(NC(=O)C(C)Oc3ccccc3)ccc12 (stereo unspecified) | inactive
CC(=NCc1ccco1)c1c(C(F)(F)F)[nH]n(-c2nc3ccccc3s2)c1=O | 2.59 µM (active)
COC(=O)c1ccc(CNC(=O)c2ccc3oc(C(C)C)nc3c2)cc1 | 20.6 µM (active)
O=C(CCc1ccccc1)Nc1cccc(-c2nnc(-c3ccco3)o2)c1 | inactive
